Measurements from PubChem BioAssay AID1159580 (chemical genetic matrix, 2015).
Where “and” joins values, the source holds several entries; their conditions need not be identical. Equal entries are not always repeated. Out of some 5,500 compounds screened, about 2,000 (36%) were called active. Not shown: some 18% with an inconclusive outcome. Cut-off read from the data, not from the text of the source: active = normalized growth mostly below about 0.91 (no sharp cut-off); inconclusive = no clear call, values can overlap the other calls; inactive = mostly above about 0.92. This is one part of the list.

Assay: chemical genetic growth profiling, strain panel (AID 1159580);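 note: tested at 20 µM; growth read once vehicle control cultures reached saturation at 30 °C; 1 = growth at the plate median or of vehicle wells; lower values mean less growth of the strain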
Conditions: growth OD

Measured: normalized growth

CN1Cc2c(N)cccc2C(c2ccccc2)C1 (centres undefined)
inactive: S. cerevisiae deletion strains, locus YJR075W, strain HOC1, active compounds read low 1.01 and 0.995 | S. cerevisiae deletion strains, locus YKL009W, strain mrt4, active compounds read low 1 | S. cerevisiae deletion strains, locus YKL068W, active compounds read low 1 | S. cerevisiae deletion strains, locus YKL085W, strain MDH1 (second series), active compounds read low 1.01 | S. cerevisiae deletion strains, locus YKL085W, strain MDH1, active compounds read low 1.01 | S. cerevisiae deletion strains, locus YKL160W, strain elf1, active compounds read low 1.02 | S. cerevisiae deletion strains, locus YKL190W, strain CNB1, active compounds read low 1.01 | S. cerevisiae deletion strains, locus YKR001C, strain vps1, active compounds read low 1 | S. cerevisiae deletion strains, locus YKR026C, strain gcn3, active compounds read low 1.01 | S. cerevisiae deletion strains, locus YKR091W, strain srl3, active compounds read low 1 | S. cerevisiae deletion strains, locus YLL001W, strain dnm1, active compounds read low 1.01 | S. cerevisiae deletion strains, locus YLL026W, active compounds read low 1.01 | S. cerevisiae deletion strains, locus YLL041C, strain sdh2, active compounds read low 1.01 | S. cerevisiae deletion strains, locus YLR027C, strain aat2, active compounds read low 1.02 | S. cerevisiae deletion strains, locus YLR039C, strain RIC1, active compounds read low 1.03 | S. cerevisiae deletion strains, locus YLR058C, strain SHM2, active compounds read low 1 | S. cerevisiae deletion strains, locus YLR102C, strain apc9, active compounds read low 1.01 | S. cerevisiae deletion strains, locus YLR113W, strain HOG1, active compounds read low 0.982 | S. cerevisiae deletion strains, locus YLR221C, strain rsa3, active compounds read low 0.994 | S. cerevisiae deletion strains, locus YLR258W, strain gsy2, active compounds read low 0.99 | S. cerevisiae deletion strains, locus YLR262C, strain YPT6 (second series), active compounds read low 1.03 | S. cerevisiae deletion strains, locus YLR262C, strain YPT6, active compounds read low 1.05 | S. cerevisiae deletion strains, locus YLR268W, strain sec22, active compounds read low 1.02 | S. cerevisiae deletion strains, locus YLR320W, strain mms22, active compounds read low 0.971 | S. cerevisiae deletion strains, locus YLR330W, strain CHS5, active compounds read low 1.01 | S. cerevisiae deletion strains, locus YLR342W, strain FKS1 (second series), active compounds read low 1.06 | S. cerevisiae deletion strains, locus YLR342W, strain FKS1, active compounds read low 1.01 | S. cerevisiae deletion strains, locus YLR357W, strain rsc2, active compounds read low 0.982 | S. cerevisiae deletion strains, locus YLR370C, strain arc18, active compounds read low 1 | S. cerevisiae deletion strains, locus YLR371W, strain rom2, active compounds read low 1.02 | S. cerevisiae deletion strains, locus YLR384C, strain iki3, active compounds read low 1.01 | S. cerevisiae deletion strains, locus YLR418C, strain cdc73, active compounds read low 1.01 | S. cerevisiae deletion strains, locus YML016C, strain PPZ1, active compounds read low 1 | S. cerevisiae deletion strains, locus YML032C, strain rad52, active compounds read low 0.994 | S. cerevisiae deletion strains, locus YML120C, strain ndi1, active compounds read low 1.02 | S. cerevisiae deletion strains, locus YML124C, strain tub3, active compounds read low 1.01 | S. cerevisiae deletion strains, locus YMR058W, strain fet3, active compounds read low 1.02 | S. cerevisiae deletion strains, locus YMR078C, strain ctf18, active compounds read low 1.02 | S. cerevisiae deletion strains, locus YMR125W, strain sto1, active compounds read low 0.995 | S. cerevisiae deletion strains, locus YMR129W, active compounds read low 1.01 | S. cerevisiae deletion strains, locus YMR205C, strain PFK2, active compounds read low 1.04 | S. cerevisiae deletion strains, locus YMR223W, strain ubp8, active compounds read low 1.03 | S. cerevisiae deletion strains, locus YMR231W, strain pep5, active compounds read low 1 | S. cerevisiae deletion strains, locus YMR263W, strain SAP30, active compounds read low 1 | S. cerevisiae deletion strains, locus YMR307W, strain GAS1, active compounds read low 1.02 | S. cerevisiae deletion strains, locus YNL067W, strain RPL9B, active compounds read low 0.988 | S. cerevisiae deletion strains, locus YNL071W, strain lat1, active compounds read low 1.01 | S. cerevisiae deletion strains, locus YNL153C, strain GIM3, active compounds read low 0.969 | S. cerevisiae deletion strains, locus YNL175C, strain NOP13, active compounds read low 0.977 | S. cerevisiae deletion strains, locus YNL183C, strain NPR1, active compounds read low 0.929 | S. cerevisiae deletion strains, locus YNL197C, strain WHI3, active compounds read low 0.984 | S. cerevisiae deletion strains, locus YNL209W, strain ssb2, active compounds read low 0.994 | S. cerevisiae deletion strains, locus YNL224C, strain SQS1, active compounds read low 0.998 | S. cerevisiae deletion strains, locus YNL233W, strain BNI4, active compounds read low 0.981 | S. cerevisiae deletion strains, locus YNL248C, strain rpa49, active compounds read low 1.03 | S. cerevisiae deletion strains, locus YNL250W, strain rad50, active compounds read low 1.02 | S. cerevisiae deletion strains, locus YNL271C, strain bni1, active compounds read low 1.01 | S. cerevisiae deletion strains, locus YNL298W, strain CLA4, active compounds read low 1.01 | S. cerevisiae deletion strains, locus YNL307C, strain MCK1, active compounds read low 1.02 | S. cerevisiae deletion strains, locus YNL322C, strain KRE1 (second series), active compounds read low 1.01 | S. cerevisiae deletion strains, locus YNR049C, strain mso1, active compounds read low 1.02 | S. cerevisiae deletion strains, locus YNR052C, strain pop2, active compounds read low 1.02 | S. cerevisiae deletion strains, locus YOL006C, strain TOP1, active compounds read low 0.997 | S. cerevisiae deletion strains, locus YOL012C, strain htz1 0.779 | S. cerevisiae deletion strains, locus YOL147C, strain pex11, active compounds read low 1.01 | S. cerevisiae deletion strains, locus YOR001W, strain rrp6, active compounds read low 1.02 | S. cerevisiae deletion strains, locus YOR061W, strain CKA2, active compounds read low 1.01 | S. cerevisiae deletion strains, locus YOR069W, strain VPS5, active compounds read low 1.01 | S. cerevisiae deletion strains, locus YOR070C, strain gyp1, active compounds read low 1 | S. cerevisiae deletion strains, locus YOR080W, strain dia2, active compounds read low 1.02 | S. cerevisiae deletion strains, locus YOR083W, strain WHI5 (second series), active compounds read low 0.983 | S. cerevisiae deletion strains, locus YOR083W, strain WHI5, active compounds read low 0.989 | S. cerevisiae deletion strains, locus YOR106W, strain vam3, active compounds read low 1.03 | S. cerevisiae deletion strains, locus YOR136W, strain idh2, active compounds read low 1.01 | S. cerevisiae deletion strains, locus YOR144C, strain elg1, active compounds read low 1.01 | S. cerevisiae deletion strains, locus YOR184W, strain ser1, active compounds read low 1.01 | S. cerevisiae deletion strains, locus YOR231W, strain MKK1, active compounds read low 0.986 | S. cerevisiae deletion strains, locus YOR265W, strain rbl2, active compounds read low 1.01 | S. cerevisiae deletion strains, locus YOR270C, strain vph1, active compounds read low 1.04 | S. cerevisiae deletion strains, locus YOR290C, strain snf2, active compounds read low 0.99 | S. cerevisiae deletion strains, locus YOR316C, strain cot1, active compounds read low 1.02 | S. cerevisiae deletion strains, locus YPL051W, strain arl3, active compounds read low 1.01 | S. cerevisiae deletion strains, locus YPL055C, strain LGE1, active compounds read low 0.96 and 0.983 | S. cerevisiae deletion strains, locus YPL078C, strain atp4, active compounds read low 1.03 | S. cerevisiae deletion strains, locus YPL106C, strain sse1, active compounds read low 0.969 | S. cerevisiae deletion strains, locus YPL240C, strain hsp82, active compounds read low 1 | S. cerevisiae deletion strains, locus YPL241C, strain CIN2, active compounds read low 1.01 and 0.99 | S. cerevisiae deletion strains, locus YPL256C, strain CLN2, active compounds read low 0.974 | S. cerevisiae deletion strains, locus YPR119W, strain clb2, active compounds read low 1.01 | S. cerevisiae deletion strains, locus YPR141C, strain kar3, active compounds read low 1.02 | S. cerevisiae deletion strains, locus YPR163C, strain tif3, active compounds read low 1.01 | S. cerevisiae deletion strains, locus YPR167C, strain met16, active compounds read low 1.01 | S. cerevisiae deletion strains, strain wtn01, active compounds read low 1.02 | S. cerevisiae strains, strain wild type, active compounds read low 1
